In PMC7819943, “Rice protein-binding microarrays: a tool to detect cis-acting elements near promoter regions in rice”:
The full ranking holds about 68,000 sequences; the median of “fluorescence intensity (a.u.)” is about 9,100, and the highest 2% start at about 16,000. Only a selection was taken, and the highest values are over-represented in it overall.

Molecular target: OsWRKY34 (Oryza sativa, UniProt Q0JBA9 1-250)
Assay: protein-binding microarray (RPBM); PBS, 2% BSA, 51.3 ng/ul salmon testes DNA, 50 uM zinc acetate, 200 nM TF, 25 C, 1 h; high values mean tight binding
Conditions: protein: recombinant; tags: N-terminal polyhistidine and DsRed monomer fusion (pET32a); label: CyDye5-dUTP incorporated in the synthesized complementary strand; 3' TTTTT single-stranded linker to array surface; dsDNA, one strand shown
Summary of the method: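 Transcription factors were each fused at the N-terminus to a polyhistidine tag plus DsRed and expressed in E. coli BL21-CodonPlus before Ni–NTA purification. Binding to a double-stranded custom Agilent array was carried out with 200 nM protein at 25 °C for 1 h in PBS, 2% BSA, salmon testes DNA and 50 µM zinc acetate. The binding signal is per-feature fluorescence intensity, in arbitrary units, on an Axon 4000B scanner.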

Chain of OsWRKY34 (Q0JBA9 entry or part of it): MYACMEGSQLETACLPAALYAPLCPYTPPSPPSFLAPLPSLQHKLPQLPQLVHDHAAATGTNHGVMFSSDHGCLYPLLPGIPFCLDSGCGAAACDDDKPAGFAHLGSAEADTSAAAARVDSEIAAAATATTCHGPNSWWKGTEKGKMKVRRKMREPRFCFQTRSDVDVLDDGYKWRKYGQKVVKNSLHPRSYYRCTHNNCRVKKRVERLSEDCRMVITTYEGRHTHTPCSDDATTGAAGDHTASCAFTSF

Sequence	binding signal
TCCGTGTCCAATGTTTGACCATCCGTCTTATTTAAAAAAACGGAGTCACCTAGTGCAG	8070 fluorescence intensity (a.u.)
GTGGCTTGAAAGGTCTGTGTGTTCTTGTTTGGGATTGAGGCGGAGTCACCTAGTGCAG	8440 fluorescence intensity (a.u.)
GGCTTTTTTGTTGGGCTTCTTTTGATCAAAAACGTTGTTTCGGAGTCACCTAGTGCAG	12000 fluorescence intensity (a.u.)
ATCCCGGCCTGCTCTTGCGCTTTGACTTTTTGTAGAGTTTCGGAGTCACCTAGTGCAG	18200 fluorescence intensity (a.u.)
TACCTCCATATTTTAATGTATGACGCCGTTGACTTTTTATCGGAGTCACCTAGTGCAG	28900 fluorescence intensity (a.u.)
ACAACCGCACATACGCCACGGCCCACTCCTCCTTCTCGCCCGGAGTCACCTAGTGCAG	9350 fluorescence intensity (a.u.)
TATGTCACGTATAAAATTCTAATGCTAGCTAACTACCATACGGAGTCACCTAGTGCAG	8340 fluorescence intensity (a.u.)
TATATATATATATATATATATATATCTGATGCTCTCTTGCCGGAGTCACCTAGTGCAG	31700 fluorescence intensity (a.u.)
CTGTTGGTCAATCGCCGAACTTACCGCCGCGCCGGCCATGCGGAGTCACCTAGTGCAG	9410 fluorescence intensity (a.u.)
TTAATTATATGCTAATGGCTAACCTTATTTTACGTATCTTCGGAGTCACCTAGTGCAG	8180 fluorescence intensity (a.u.)
CATTTGACTTTTTTCTAGTCAAAGTTATTTATATTTAATTCGGAGTCACCTAGTGCAG	14100 fluorescence intensity (a.u.)
GGGCGGGCGGGCTCGAGGTTGTGGTGGGGCGTGTGGCAGGCGGAGTCACCTAGTGCAG	18200 fluorescence intensity (a.u.)
GATTTGGGGATTTGGGGTTTGATTTAGGATGTGCATGCCACGGAGTCACCTAGTGCAG	21400 fluorescence intensity (a.u.)
GGCGTGTTGGTGTGCGTGGATTGGGTGGGTGAGGAGGATGCGGAGTCACCTAGTGCAG	13000 fluorescence intensity (a.u.)
TCCCCTCTCTGTTGTCATCGTCTTCCTTTCCTTTCCTTTCCGGAGTCACCTAGTGCAG	8230 fluorescence intensity (a.u.)
ATCCGATTTTTTTTCGCAATCTCCGAAATTTCACTTCTATCGGAGTCACCTAGTGCAG	11200 fluorescence intensity (a.u.)
GGAGGTGGAGGCGGCGGAGGAGGTGGTGGTGGAGGTGGAGCGGAGTCACCTAGTGCAG	17900 fluorescence intensity (a.u.)
GTTTTGCACATCCGGTTTTCTCTCTCTCTCTCTCTCCTTTCGGAGTCACCTAGTGCAG	16700 fluorescence intensity (a.u.)
CGAGAAGGGGATGGGGAGGAGGAGAGGGAGCGGGAGAGGGCGGAGTCACCTAGTGCAG	10100 fluorescence intensity (a.u.)
CGTCCAGTCCGCTCCCTCCCTCATTCATTCGGTTCGGTAACGGAGTCACCTAGTGCAG	8870 fluorescence intensity (a.u.)
TTCATATACACATATAGTTTTACATATTTCATATTTTTTTCGGAGTCACCTAGTGCAG	9360 fluorescence intensity (a.u.)

Sequence	binding signal
GTGTTTTTTCTTCATTTGTCCCGTAATAAATTTATTTTTTCGGAGTCACCTAGTGCAG	12500 fluorescence intensity (a.u.)
CTGGGGTTGGCCTGGGCTGATATATGTTTGGCGCTCAAAACGGAGTCACCTAGTGCAG	11100 fluorescence intensity (a.u.)
TTTGTCGTTGCTTCCCTTCTTGGAGACCTTGCCTTGAAGACGGAGTCACCTAGTGCAG	8090 fluorescence intensity (a.u.)
ATTATCCTCTTGTTTTTCAACTGGAATGAACCACCAACAACGGAGTCACCTAGTGCAG	9790 fluorescence intensity (a.u.)
AAATGTTTGACACCGTTGATTTTTTAGCGCATGTTTGACCCGGAGTCACCTAGTGCAG	8840 fluorescence intensity (a.u.)
TTCTTTTGTTGTGTGGGTGTATGTTTTGGTTATGTGCATTCGGAGTCACCTAGTGCAG	8810 fluorescence intensity (a.u.)
GTGTGGAGGTGGTGGGGAGTGTGAGGAGAGGGAGGGGATGCGGAGTCACCTAGTGCAG	18000 fluorescence intensity (a.u.)
GCTTCGTTGGCTCCGTGAAACTGTCTCTCTCTCCCAACTCCGGAGTCACCTAGTGCAG	8030 fluorescence intensity (a.u.)
TTTGACGTTTTTTCTCGCTGCTATTATCTCCAGGGTGGGGCGGAGTCACCTAGTGCAG	17200 fluorescence intensity (a.u.)
ACAAACCCGACCTTGAACTCGAAACAGGCGCACATCCCACCGGAGTCACCTAGTGCAG	8560 fluorescence intensity (a.u.)
TCCAATCTGTGCTGCCTTTATATTAGTTCCACCAAGAAGACGGAGTCACCTAGTGCAG	9380 fluorescence intensity (a.u.)
ATTCCGGTCATTTACGCGCTTTTAGCTTTGCCCTTCATTTCGGAGTCACCTAGTGCAG	17200 fluorescence intensity (a.u.)
GCGGGGTTCGTGGTGTGTGCGTGTGCGTCTCTCTCTGTCTCGGAGTCACCTAGTGCAG	21100 fluorescence intensity (a.u.)
CGCTTTCCTCTCCGGCAACGACCTCGCAGCTGTGGCCACCCGGAGTCACCTAGTGCAG	18600 fluorescence intensity (a.u.)
TTGTCGTGTCACCTCCATTCTCACCCAACTTCCTTACCTACGGAGTCACCTAGTGCAG	13300 fluorescence intensity (a.u.)
TGGAAGTCTGGAAGGCGCTGTACCTTCGTCTCGCCCGTCACGGAGTCACCTAGTGCAG	8650 fluorescence intensity (a.u.)
AAACCCACCCACCCAGCGCTTCTTCTTTCCTTTCTTTATTCGGAGTCACCTAGTGCAG	12900 fluorescence intensity (a.u.)
ACACTTTGATCCCGATCGATGGCGCCATCCACTAATTGATCGGAGTCACCTAGTGCAG	10700 fluorescence intensity (a.u.)
ATTCAAATTTGTCAAACATTGTTTTCTTCTCTTTCATATCCGGAGTCACCTAGTGCAG	8650 fluorescence intensity (a.u.)
TGGTTATGTGCCACAAATCATATATGCAATTTTGACTATACGGAGTCACCTAGTGCAG	9270 fluorescence intensity (a.u.)
TATTTCTATATGGACTTTGTTTTTTCTTTTTCTTCTTTTTCGGAGTCACCTAGTGCAG	13100 fluorescence intensity (a.u.)
